# DRD3 antagonist: blocks the human D3 dopamine receptor; D3R cells, DiscoveRx beta-arrestin luminescence, antagonist mode; hits give low values; max response, negative = inhibition, %; actives 2.5% (n = 360,000); in the data active = max response below about -50%; inconclusive = no clear call, values can overlap the other calls; also: % is scaled to controls: 0 for no effect and ±100 for the full control effect
# Target sequence (P35462 whole entry, looked up): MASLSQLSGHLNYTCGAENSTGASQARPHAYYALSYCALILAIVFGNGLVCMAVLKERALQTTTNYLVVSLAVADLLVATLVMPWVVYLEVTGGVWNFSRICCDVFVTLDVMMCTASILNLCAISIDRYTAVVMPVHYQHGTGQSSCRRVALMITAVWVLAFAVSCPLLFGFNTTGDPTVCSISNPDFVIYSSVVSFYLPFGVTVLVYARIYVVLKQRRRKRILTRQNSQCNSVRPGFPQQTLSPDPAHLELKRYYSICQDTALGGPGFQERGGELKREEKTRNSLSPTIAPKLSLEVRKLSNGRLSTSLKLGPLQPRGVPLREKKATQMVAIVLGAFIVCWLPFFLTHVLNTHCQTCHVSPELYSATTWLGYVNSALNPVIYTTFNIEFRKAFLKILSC
#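 Cells expressing the human receptor were seeded at 1500 cells/well, incubated overnight at 37 degrees C in 5% CO2, then exposed to library compounds with dopamine controls for 90 minutes at 37 degrees C before luminescent detection.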
# D1 ag: human D1 receptor agonism; actives 1% (n = 360,000); activation, % at 2 µM; HEK293 T-REx D1 cells, calcium flux, agonist mode; in the data active = activation above about 30%; also: 0% is about no effect
#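 Tetracycline-induced HEK293 TREx D1 cells, force-coupled to calcium signalling, were dye-loaded with a no-wash calcium kit. Compound was pin-added after a 10 s baseline. Fluorescence was read kinetically at 1 cycle/s for 180 s, with calcium rises flagged as agonism.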
# DRD3 agonist: agonists of human D3 dopamine receptor; D3R DiscoveRx beta-arrestin cells, luminescence, 90 min; max activation, %; actives 0.58% (n = 410,000); in the data active = max activation above about 30%; also: 0% is about no effect
#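 Cells at 1500/well, incubated overnight, then treated with pinned compounds (dopamine as control) for 90 min at 37 degrees C. DiscoveRx reagent added for 30 - 60 minutes at room temperature; luminescence read.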
# D1 antagonist: antagonists of human D1 dopamine receptor; HEK293 TREx D1 cells, calcium flux, dopamine EC80; hits give low values; activity change, negative = inhibition, % at 10 µM; actives 3.2% (n = 360,000); AID 504652; in the data active = activity change below about -30%; also: % is scaled to controls: 0 for no effect and ±100 for the full control effect
#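 Kinetic fluorescence of a calcium dye serves as the read-out. D1-expressing Hek293 Trex cells, induced overnight at 30 C, are exposed to compound for 180 s before an EC80 dopamine addition, then read 180 s further.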
# D1 potentiator: human D1 dopamine receptor positive modulation; HEK293 TREx D1 cells, calcium flux, dopamine EC20 potentiation; P21728; potentiation, % at 10 µM; actives 0.036% (n = 360,000); in the data active = potentiation above about 30%; also: 0% is about no effect
# The depositor's hits bear a star; ? = inconclusive; . = no result shown; ! = not active in a repeat. In the library only some 6% were active in any assay of this set; here they are far more common.
SMILES,DRD3 antagonist,D1 ag,DRD3 agonist,D1 antagonist,D1 potentiator
O=C(O)C1CCCN1 (configuration not stated),.,.,9,.,.
COc1ccc(N2CCN(CC(O)COc3ccc(F)cc3)CC2)cc1 (configuration not stated),-66*,12,-20,-66*,-22
Cc1cccc(-n2ncc3c(NCCc4ccc(S(N)(=O)=O)cc4)ncnc32)c1,-24,0,-10,-48*,-10
Cc1noc(C)c1C(=O)OCC(=O)N(C)C1CCS(=O)(=O)C1 (configuration not stated),1,4,0,-80*,-2
COc1ccc(-c2noc(COc3ccc(C)c(C)c3)n2)cc1OC,6,9,9,-45*,-5
COc1ccc(C(=O)[C@H]2[C@H]3C(=O)N(c4ccccc4)C(=O)[C@H]3C3C=CC=NN32)cc1 (some centres not stated),-11,1,68*,11,2
CCC(=O)N1CC2(CC(c3cccc(NC(=O)COc4ccc(Cl)cc4)c3)=NO2)C[C@@H]1C(N)=O (some centres not stated),.,3,.,-53*,6
CN(C)CCCNc1nc2cc(-c3cnn(Cc4ccccc4)c3)sc2c(=O)n1C,-7,.,-10,.,.
C/C(=N\NC(=O)c1ccco1)c1ccc(-c2ccccc2)cc1,4,2,-3,-1,-4
CN1CCC(N(C)S(=O)(=O)c2ccc(NC(=O)COc3ccc([N+](=O)[O-])cc3)cc2)CC1,8,34*,-14,-4,-8
COc1ccc(OC)c(C(=O)CSc2nnc(C3CC3)n2C2CC2)c1,6,.,4,.,.
CCOc1ccc(-c2cncc3nccn23)cc1,29,.,5,.,.
CC1(c2ccc(OC(F)F)cc2)NC(=O)N(/N=C/c2c(O)ccc3ccccc23)C1=O (configuration not stated),-23,32*,-5,29,-1
CCOC(=O)c1ccccc1-n1c(C)cc(C2N=C(N)Nc3nc4ccccc4n32)c1C (configuration not stated),-21,2,-5,-36*,-6
CCN(CC)CCNS(=O)(=O)c1ccc(C(=O)NN)cc1,23,3,11,-35*,-6
Brc1cccc(CNCCSc2nnnn2-c2ccccc2)c1,.,5,-22,7,5
NCCNc1ccc([N+](=O)[O-])c(Sc2nc3ccccc3[nH]2)c1,-8,1,-17,5,-2
CC(C)(C)n1nnnc1C(c1ccccc1)N1CCN(c2ccccc2)CC1 (configuration not stated),0,.,-7,.,.
CCCCOCCOCCOCc1cc2c(cc1CCC)OCO2,.,.,9,.,.
CCCCCNC(=O)C(c1ccc(OC)cc1)n1c(=O)c(-c2cc3ccccc3[nH]2)nc2ccccc21 (configuration not stated),29,.,2,.,.
CCOC(=O)c1ccccc1NC(=O)COC(=O)CC(C)(C)CC1=NS(=O)(=O)c2ccccc2N1,.,14,7,-37*,0
COc1ccc(S(N)(=O)=O)cc1C(=O)NCCCN1CCN(c2ccccc2OC)CC1,-92*,2,-5,-12,-14
Fc1ccc(Nc2nc(SCc3cccc(Cl)c3)nc3ccccc23)cc1,.,8,6,-5,-1
O=C(Nc1ccncc1)Nc1cccc(C(F)(F)F)c1,-1,11,-5,-26,-9
CC(=O)Nc1cc(-c2cccc(C(=O)NCCN(C)C)c2)cn2c(-c3ccccc3)cnc12,-52*,.,-24,.,.
SMILES,DRD3 antagonist,D1 ag,DRD3 agonist,D1 antagonist,D1 potentiator
O=c1oc2ccccc2nc1/C=C(O)/C=C\c1ccccc1,-55*,5,2,-2,-3
COCCN=C1N[C@@H](c2cccc(C(F)(F)F)c2)C(C(=O)OC)=C(C)N1Cc1ccccc1,0,32*,16,0,-5
OC(CNCc1ccc(-c2ccccc2)cc1)c1ccccc1 (configuration not stated),24,56*,-3,7,-5
CCCS(=O)(=O)NC(=O)C1(C)CCN(C(=O)c2ccccc2C(F)(F)F)C1 (configuration not stated),0,.,4,.,.
CN(CCNC(=O)CCCOc1cc(=O)n(C)c2ccccc12)Cc1ccccc1,-93*,-1,-16,-6,-2
COC(=O)CNC(c1ccccc1)c1cc(Br)ccc1NC(=O)c1cc(OC)c(OC)c(OC)c1 (configuration not stated),.,4,-6,15,2
Cc1nn(CC(=O)Nc2cc(F)ccc2F)c(=O)c2cccn12,.,5,-12,-1,-1
COc1ccc(OCC(=O)Nc2ccc(S(=O)(=O)N(C)c3ccccc3)cc2)cc1,-4,4,-4,4,-2
Cc1cc2nc(SCC(=O)N(C)C)c3c(c2cc1C)CCCC3,-50*,2,-1,-6,-3
O=C(Nc1ccc(F)c(F)c1)NC1CCCCC1,10,18,-1,-32*,-6
Cc1[nH]c2ccc(C(=O)NCCN3CCCCCC3)cc2c1C,-70*,1,-19,-9,-2
Cc1ccc(NC2=C(N3CCCCC3)C(=O)c3ccccc3C2=O)cc1,-63*,3,-12,-30,-9
Cc1ccc(C(OCCN(C)C)c2cccc(C(F)(F)F)c2)cc1 (configuration not stated),-76*,15,-11,-6,-2
CN(C)c1ccc(C(=O)N/N=C/c2cc(Br)cc(Br)c2O)cc1,-21,2,-4,-13,-10
ClC(CCN1CCN(Cc2ccccc2)CC1)c1ccccc1 (configuration not stated),-64*,.,-49,.,.
O=C(Oc1c(-c2ccccc2)c(=O)n2c3c(cccc13)CC2)c1ccc(F)cc1,56,1,26,2,-3
CN1c2c(nc(N)[nH]c2=O)NCC1CNc1ccc(C(=O)NC(CCC(=O)O)C(=O)O)cc1 (configuration not stated),.,.,1,.,.
CC1(Oc2ccccc2-c2ccno2)CCN(Cc2csc3ccccc23)C1 (configuration not stated),-78*,.,-21,.,.
O=C(NC1CCCCC1)c1csnn1,3,.,1,.,.
Cc1ccc(Sc2c(C)nn(C(=O)COc3ccc(F)cc3)c2C)cc1,.,11,-16,-4,-4
CC#CCC(C)[C@H](O)/C=C/[C@@H]1[C@H]2C/C(=C/CCCC(=O)O)C[C@H]2C[C@H]1O (some centres not stated),.,.,-22,.,.
CCOC(=O)N1CCN(C(=O)CSCc2nc(-c3ccccc3C)oc2C)CC1,18,9,3,-34*,-5
COc1ccc(OC)c(-c2cc(C(=O)Nc3c(C)nn(Cc4ccccc4Cl)c3C)no2)c1,3,2,25,8,-1
CN(C(=O)c1ccc(Oc2ccc([N+](=O)[O-])cc2)cc1)C1CCCCC1,6,11,7,-35*,-3
CC(C)=C[C@@H]1C[C@H](C)[C@H]2CC[C@H](C)c3c(O)c(O)c(C)c1c32,0,0,-23,.,1
CC1CCN(S(=O)(=O)c2ccc3c(c2)CCN3C(=O)Nc2ccc(Br)cc2F)CC1,.,0,-14,18,-7

# Bioassay records: PubChem BioAssay, National Center for Advancing Translational Sciences (NCATS)
